Our source for the binding signal values is paper PMC7819943, “Rice protein-binding microarrays: a tool to detect cis-acting elements near promoter regions in rice”.

In all, about 35,000 sequences were measured (“fluorescence intensity (a.u.)”: median about 10,000, highest 2% from about 52,000 on). Shown is part of a subset that was picked to be rich in the highest values.

The target in this assay is T1, OsWOX13 (Oryza sativa, UniProt Q5QMM3 1-267).
T1 sequence: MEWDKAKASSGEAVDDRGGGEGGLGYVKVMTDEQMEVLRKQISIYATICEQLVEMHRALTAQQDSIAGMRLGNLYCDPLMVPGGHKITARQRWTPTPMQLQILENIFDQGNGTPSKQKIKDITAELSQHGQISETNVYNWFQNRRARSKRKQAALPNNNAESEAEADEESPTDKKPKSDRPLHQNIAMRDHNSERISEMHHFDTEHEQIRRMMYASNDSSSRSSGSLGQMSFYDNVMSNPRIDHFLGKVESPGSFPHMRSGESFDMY
Briefly: protein-binding microarray (RPBM); PBS, 2% BSA, 51.3 ng/ul salmon testes DNA, 50 uM zinc acetate, 200 nM TF, 25 C, 1 h; high values mean tight binding. Conditions: protein: recombinant; tags: N-terminal polyhistidine and DsRed monomer fusion (pET32a); label: CyDye5-dUTP incorporated in the synthesized complementary strand; 3' TTTTT single-stranded linker to array surface; dsDNA, one strand shown. In short, it runs like this:
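The binding signal is fluorescence intensity per array feature (arbitrary units). Readings came from an Axon 4000B scanner after a washed, 2% BSA-blocked, double-stranded custom Agilent array had been incubated for 1 h at 25 °C with 200 nM protein and 50 µM zinc acetate. The protein was a Ni–NTA-purified transcription factor fused N-terminally to polyhistidine and DsRed, expressed in E. coli BL21-CodonPlus.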
As for “CGATTTCTTGTTTAATTACTAATCAATTTCATACATTCATCGGAGTCACCTAGTGCAG”, the binding signal is 13400 fluorescence intensity (a.u.). To “ATCTAAATTGTTTTAGATTTGTGCACAAGAACAAAAGAGACGGAGTCACCTAGTGCAG” belongs 16800 fluorescence intensity (a.u.). Next, “TTTTATAATTATATAGCACACCCCACTTCACACGCATATCCGGAGTCACCTAGTGCAG”: 15300 fluorescence intensity (a.u.). To “GGATAGAATTGATTGAGCGAGAGAGAGAATTGAACACAAACGGAGTCACCTAGTGCAG” belongs 21200 fluorescence intensity (a.u.). Turning to “GGTTTAAATTTTAAAAGTTTGATCAAATATTATCCTAAACCGGAGTCACCTAGTGCAG”, the binding signal was 4900 fluorescence intensity (a.u.). Next, “AAAGTTAATCAAATTGACTAATTAGTGCTAGATATGTCCTCGGAGTCACCTAGTGCAG”: 60600 fluorescence intensity (a.u.). To “TTATTAATTGATAAAATATAGAAATATTGATTTATTGTTTCGGAGTCACCTAGTGCAG” belongs 52500 fluorescence intensity (a.u.); to “ACACTAAATTATTCTACCCACAAATTAAATAATTGAAATACGGAGTCACCTAGTGCAG”, 9290 fluorescence intensity (a.u.); to “TCGATCTCCATTAATTATCCAACGACGACACGACGACGCACGGAGTCACCTAGTGCAG”, 5720 fluorescence intensity (a.u.). Next, “AAACCATTAGCGCATAATTTATTGAGTTTTAATTATTTCACGGAGTCACCTAGTGCAG”: 6070 fluorescence intensity (a.u.); “CGTAAACAAATAGGTCCAACATAATTTAACCTTCATAGAGCGGAGTCACCTAGTGCAG”: 5570 fluorescence intensity (a.u.). As to “AGACGCATCTCCTCAATCATGCATCAACGTGCGTCATCTGCGGAGTCACCTAGTGCAG”, the binding signal is 3790 fluorescence intensity (a.u.).

Regarding “GTTGCATATCAATCATCAAGAATCTCTTCAGAAAGAGGAGCGGAGTCACCTAGTGCAG”, the binding signal was 14000 fluorescence intensity (a.u.). Next, “GTTAAATTTAAACTTGTATATTTGTGAAGTGATACATCACCGGAGTCACCTAGTGCAG”: 17300 fluorescence intensity (a.u.); “ACACAACTTGTTAATTTGACCTGTAGCCCCATCATGTACACGGAGTCACCTAGTGCAG”: 3150 fluorescence intensity (a.u.). To “ATTCATGAATATATGAAACCTGATTGCAAATGTGCAAATCCGGAGTCACCTAGTGCAG” belongs 4970 fluorescence intensity (a.u.); to “TGCCTAATTGTTGCCATTGATTTGTTAGCCACACCTTTGGCGGAGTCACCTAGTGCAG”, 40300 fluorescence intensity (a.u.); to “TGTTAGACTATGCCATCAATTGTAATTGTTGGTTCTGATGCGGAGTCACCTAGTGCAG”, 4250 fluorescence intensity (a.u.). To “TTGTAATTGATTGTGGCCCATCAACTATTGCCATCACTGGCGGAGTCACCTAGTGCAG” belongs 64900 fluorescence intensity (a.u.); to “GCAAAATTGGTTTCATCAACTATTGAGTGGGTGTGCACTGCGGAGTCACCTAGTGCAG”, 9640 fluorescence intensity (a.u.); to “ATATTGATTGCATAAAGAAAGTTCGGTCCTGTTCACTTTGCGGAGTCACCTAGTGCAG”, 39900 fluorescence intensity (a.u.).

In the case of “TTTGATTGATGGCCATAAGTTGCCACACTTTGCCACACTTCGGAGTCACCTAGTGCAG”, the binding signal is 53800 fluorescence intensity (a.u.). With “TCAAATAATTAGAAGGGGTGAGACTTCGAATCCAAGTCGTCGGAGTCACCTAGTGCAG”, the binding signal is 14400 fluorescence intensity (a.u.). Next, “TAATTATTGAACACACTAATTAAGTATTACGATGCACCTCCGGAGTCACCTAGTGCAG”: 6340 fluorescence intensity (a.u.); “TAATCTTGAATTATTGATTTATTTATGGCTTCAGCTTTCACGGAGTCACCTAGTGCAG”: 7480 fluorescence intensity (a.u.). To “TGTGAATGTTGTGATTGAGGTGGTATCAGTATCATATCCGCGGAGTCACCTAGTGCAG” belongs 27000 fluorescence intensity (a.u.); to “GGTGAATTGAATGGTTGATTGCCTATCTCATCTTCCGCAGCGGAGTCACCTAGTGCAG”, 64100 fluorescence intensity (a.u.); to “AGAGGATTGATGAATGCAGCTGCAAGCACAGCACGCAGTACGGAGTCACCTAGTGCAG”, 13600 fluorescence intensity (a.u.). As to “TTGATTGAGATGTGACTGGAAAGGTGTGTCAGTGCAGGCACGGAGTCACCTAGTGCAG”, the binding signal was 56800 fluorescence intensity (a.u.). Next, “TTTGATTTGGGAAAGATAATATATCTTGCTACTTTGTCTTCGGAGTCACCTAGTGCAG”: 18200 fluorescence intensity (a.u.); “GGATTTGATCGATTGGATTTCGATTTGGCCCGCGATTTGGCGGAGTCACCTAGTGCAG”: 4010 fluorescence intensity (a.u.). To “AAAACCATCATCAATCAGCCGATCCTGATGTTGTCCCTGCCGGAGTCACCTAGTGCAG” belongs 25100 fluorescence intensity (a.u.); to “GATGGACCAATTTGATTGTTGTTGGATTCTACGATGCATGCGGAGTCACCTAGTGCAG”, 9950 fluorescence intensity (a.u.); to “CCCTCGCCTGGGCCGATCCCCATACATCCCGCGAGCGCGACGGAGTCACCTAGTGCAG”, 3440 fluorescence intensity (a.u.). Next, “TACTAATTACTACTAACCGTTAAAAGTAGCCGCCGGTTAACGGAGTCACCTAGTGCAG”: 17800 fluorescence intensity (a.u.); “TTGTAATTAATTAACTGATTAATTAAACTGCATGAATTTTCGGAGTCACCTAGTGCAG”: 60100 fluorescence intensity (a.u.). For the sequence “TTCACAAATTTTGATGCGATGATTAGCTAAGGCATGTTCGCGGAGTCACCTAGTGCAG”, the binding signal is 23500 fluorescence intensity (a.u.). As for “AACCAGATTCACCGTGATTAGTTTCACCCTAGTCTAGTCTCGGAGTCACCTAGTGCAG”, the binding signal is 10800 fluorescence intensity (a.u.). To “AACCAATCACGTCGCAGATAAGGCCTGACAGGTGTGCCCCCGGAGTCACCTAGTGCAG” belongs 32700 fluorescence intensity (a.u.); to “GGTCCAATCAACATGAATAACAAAACAAAGGAAATGGATTCGGAGTCACCTAGTGCAG”, 17100 fluorescence intensity (a.u.). Next, “AGTACTGTAGATAATAAAGTAAGTCACGAATAAAATAAATCGGAGTCACCTAGTGCAG”: 50900 fluorescence intensity (a.u.); “CACTAATTGATCAATTGCACAACAAATTGCTTGAATAACGCGGAGTCACCTAGTGCAG”: 59900 fluorescence intensity (a.u.); “TAGCTAATTCTTAATTAATTATACGCTAATGAATCACTTTCGGAGTCACCTAGTGCAG”: 23900 fluorescence intensity (a.u.). Next, “CTAATCCCAGATTGCTAGTGATTAGCACGTAGATACATAGCGGAGTCACCTAGTGCAG”: 21700 fluorescence intensity (a.u.); “AGTGATAAATTTGAGTGATTACTATATGACACCGTTGTGTCGGAGTCACCTAGTGCAG”: 55700 fluorescence intensity (a.u.); “GAGATAAATGATCAACTAGTCCGTGAATTTGACACCGATGCGGAGTCACCTAGTGCAG”: 7110 fluorescence intensity (a.u.). As to “GTCTTAATTGAATGCATCAATTATACTTTTGCAGGAGTTTCGGAGTCACCTAGTGCAG”, the binding signal is 64900 fluorescence intensity (a.u.).
